From PubChem BioAssay (NCATS)
The list shows a part of the results. Active and inactive are the calls of the source. Calls come from the whole dose curve; as a rule, active = well fitted inhibition curve with a large enough effect; inconclusive = small, poorly fitted or top-dose-only effect, or another doubt; inactive = no such curve, though single readings can be large or run the other way.

Biological target: Vitamin D3 receptor (Homo sapiens) (UniProt P11473)
Experiment: qHTS for Inhibitors of the vitamin D receptor (VDR): Hit Validation using a Beta-Lactamase Assay (AID 602202)
Conditions: VDR beta-lactamase reporter cells, FRET ratio, cells co-treated with VDR agonist LG190178; series mostly up to 46.1 µM
Source text: The vitamin D receptor (VDR) is a ligand-activated transcription factor and is partially responsible for the regulation of the endocrine system. This includes the transcriptional regulation of genes involved in the production of the parathyroid hormone (PTH) and the regulation of the blood calcium level. High levels of PHT can cause hypercalcemia in the case of primary and tertiary hyperparathyroidism. The VDR-mediated gene regulation, activated by its ligand 1,25-dihydroxyvitamin D3 (1,25-(OH)2D3), is governed by the recruitment of coactivators. Our hypothesis is that small molecules, with the ability to inhibit the interaction between VDR and certain coactivators, are able to selectively modulate VDR-mediated transcription. Our long term objective is the application these VDR-coactivator inhibitors to study the role of VDR-coactivator binding for specific VDR regulated genes. Ultimately, these molecules can be developed into new treatments for hypercalcemic hyperparathyroidism. No small molecule or non-peptide inhibitors are known for the VDR-coactivator interaction.
In a collaboration between the University of Wisconsin, Milwaukee and the NIH Chemical Genomics Center (NCGC) a HTS-compatible enzymatic assay was developed. The assay uses fluorescence polarization as its read-out to measure the inhibition between VDR and coregulator peptide SRC2-3 exerted by small molecules. This assay was used to screen the NIH Molecular Libraries Small Molecule Repository (MLSMR). The cell-based VDR transcription assay was carried out with commercially available stably transfected HEK293 cells. The cell line expresses a fusion protein of VDR-GAL4 DNA binding domain, which is activated by agonist LG190178 and induces transcription of a beta-lactamase reporter gene under control of an UAS response element. Successful activation is detected by a decrease in time-resolved fluorescence resonance energy transfer (TR-FRET) caused by enzymatic cleavage of fluorescent betalactam substrate added after 24h incubation. The cleaved substrate concentration was quantified by measuring the fluorescence emission at 447 nm.
NIH Chemical Genomics Center [NCGC]
NIH Molecular Libraries Probe Centers Network [MLPCN]
Assay Submitter (PI): Alexander Arnold, University of Wilwaukee
Plate: 384 black clear bottom, tissue culture treated
Step 1: Plate 20,000 cell per well (32 uL)
Step 2: 4 hours incubatio
Step 3: Add screening compounds
Step 5: 18 hour incubation
Step 6: Add FRET reagent (6 uL)
Step 7: 2 hour incubation
Potency is the fitted concentration of half-maximal effect.

Vitamin D3 receptor (Homo sapiens), sequence (P11473 whole entry, looked up): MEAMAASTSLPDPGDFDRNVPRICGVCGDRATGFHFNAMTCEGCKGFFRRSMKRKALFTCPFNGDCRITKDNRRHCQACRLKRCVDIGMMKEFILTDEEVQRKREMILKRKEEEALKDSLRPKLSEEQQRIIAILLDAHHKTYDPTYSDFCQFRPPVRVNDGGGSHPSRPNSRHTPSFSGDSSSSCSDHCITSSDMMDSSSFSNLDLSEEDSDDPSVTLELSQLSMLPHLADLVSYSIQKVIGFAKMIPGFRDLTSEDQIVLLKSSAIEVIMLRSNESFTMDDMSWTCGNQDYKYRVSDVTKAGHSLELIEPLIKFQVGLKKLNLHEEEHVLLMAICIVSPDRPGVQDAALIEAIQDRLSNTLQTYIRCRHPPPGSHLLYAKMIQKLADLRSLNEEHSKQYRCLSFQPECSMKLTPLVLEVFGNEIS

Potency, active:
CSc1nnc(NC(=O)c2nc(S(=O)(=O)Cc3ccc(C)cc3)ncc2Cl)s1 5.8 µM
CC(=O)N(C1=C(Cl)C(=O)c2ccccc2C1=O)c1ccc(C(=O)O)cc1 20.6 µM
CCOc1ccc(N(Cc2ccccc2)C(=O)c2nc(S(C)(=O)=O)ncc2Cl)cc1 20.6 µM
Cc1cccc(CS(=O)(=O)c2ncc(Cl)c(C(=O)Nc3ccc(F)cc3)n2)c1 5.17 µM
Cc1ccc(O)c(NC(=O)CCS(=O)(=O)c2nc(-c3ccc4c(c3)OCO4)cc(C(F)(F)F)n2)c1 23.1 µM
O=[N+]([O-])/C=C/c1ccc2c(ccn2Cc2ccccc2)c1 18.4 µM
Cc1cc(C)nc(S/C=C/C(=O)c2ccccc2)n1 3.26 µM
CCCCS(=O)(=O)c1oc(-c2cccs2)nc1S(=O)(=O)c1ccccc1 5.8 µM
COc1ccc(CS(=O)/C(Cl)=C(/Cl)C(=O)Nc2ccc(OC)nc2)cc1 (stereo not drawn) 0.731 µM
COC(=O)/C=C\C(=O)Nc1cccc([N+](=O)[O-])c1 14.6 µM
C[C@@H](NC(=O)OC(C)(C)C)c1nnc(S(=O)(=O)Cc2ccccc2)o1 23.1 µM

Potency, inactive:
O=C(/C=C/c1ccccc1)c1ccccc1O
CN(C)N=Nc1ccc2nc[nH]c2c1
Cc1cccc(Oc2c([N+](=O)[O-])c(=O)n(C)c3ccccc23)c1
O=C(/C=C/c1ccc(Cl)cc1Cl)c1cccnc1
CC(=O)N1CC[n+]2c(-c3ccc([N+](=O)[O-])cc3)csc21
O=c1[nH]c(/C=C\c2cccc(C(F)(F)F)c2)nc(O)c1[N+](=O)[O-]
COc1ccc(OCc2nnc3n2N=C(c2ccccc2)C(CC(=O)O)S3)cc1 (stereo not drawn)
O=C(Nc1nc(-c2ccncc2)cs1)C1COc2ccccc2O1 (stereo not drawn)
O=C(/C=C/c1ccc(Cl)c([N+](=O)[O-])c1)c1cccnc1
Cc1ccc(-c2nc3ccccn3c2Nc2c(C)cccc2C)o1
C=CCOc1ccc(/C=C2/C(=O)ON=C2C)cc1OCC
CCOC(=O)N1CCN(C(c2cccnc2)c2ccc3cccnc3c2O)CC1 (stereo not drawn)
CC1CCN(C(=S)c2ccc(-c3ccc(Cl)cc3Cl)o2)CC1
CCOC(=O)c1sc(NC(=O)CSc2nc(C)cc(C(F)(F)F)n2)c(C#N)c1C
c1ccc2c(C[n+]3csc4ccccc43)cccc2c1
CCOC(=O)c1sc(=S)n2c1[nH]c(=O)c1ccc(C(=O)OC)cc12
O=c1cc(CO)oc(C(Nc2cccc(C(F)(F)F)c2)c2ccccn2)c1O (stereo not drawn)
